PubChem BioAssay AID1730 (National Center for Advancing Translational Sciences (NCATS), 2009)
Inconclusive results are not listed. A call without a number means that no potency is given here. Activity calls are given as the source filed them. Calls come from the whole dose curve; as a rule, active = well fitted inhibition curve with a large enough effect; inconclusive = small, poorly fitted or top-dose-only effect; inactive = no such curve, though single readings can be large or run the other way.

Test: Counterscreen Assay for Inhibitors of the ERK Signaling Pathway using a Homogeneous Screening Assay
Settings: AlphaScreen bead counterscreen in cell lysate, 5 h; series mostly up to 45.6 µM
Text: qHTS Assay for Inhibitors of the ERK Signaling Pathway using a Homogeneous Screening Assay
NIH Chemical Genomics Center [NCGC]
NIH Molecular Libraries Screening Centers Network [MLSCN]
Assay Submitter (PI): Dr. Wei Zheng, NCGC/NIH
The Ras/extracellular-signal-regulated kinase (ERK) mitogen activated protein (MAP) kinase signaling pathway (ERK1/2 cascade) plays is a key role in transmitting signals from the cell surface to the nucleus (Nishida and Gotoh 1993; Chang and Karin, 2001). The cascade is initiated by the small G-protein Ras, which recruits Raf […], where activation occurs. Alternatively, this pathway can be activated by elevating intracellular cAMP.
Activation of the ERK pathway is essential in increased cell division and cell survival. Sustained and constitutive activation of the ERK pathway, however, has been linked to uncontrolled cell proliferation, increased cell survival, and tumor progression. Thus, the ERK has been as an attractive target for cancer chemotherapy in the past few years (Sebolt-Leopold and Herrera, 2004). Given its physiological and pathological importance, assessment of ERK phosphorylation has been broadly performed in both basic research and drug discovery. Most assays for the measurement of ERK phosphorylation use the antibody-based detection methods, such as western blot and ELISA. These assays require multiple reagent additions with cell wash steps and are not suitable for high-throughput screening.
The current cell-based ERK phosphorylation assay was performed using AlphaScreen platform. AlphaScreen is a two bead-based proximity-dependent chemical energy transfer luminescent assay platform. The assay reagents (ERK SureFire(TM) kit) were supplied from TGR BioSciences (Australia). In the presence of specific antibodies, phosphorylated ERK will bring "donor" and "acceptor" beads to a proximity range (<200 nm), and subsequently lead a chemical luminescent reaction upon exciting donor beads with 680 nm laser. To exclude the assay-related false positives, we used a biotinylated rabbit IgG to perform a counter-screen. The biotinylated antibody mimics the phosphorylated ERK1/2 for bringing streptavidin coated beads and protein-A coated beads to a proximity range for the AlphaScreen detection.
NCGC Assay Protocol Summary:
Biotinylated rabbit IgG was used to perform a counter-screen in the context of an AlphaScreen assay kit provided by PerkinElmer. Data were normalized to the controls for basal activity (DMSO only) and 100% activation (25 nM IgG). AC50 values were determined from concentration-response data modeled with the standard Hill equation.
(1) Seed 4 ul/well of resuspended frozen HEK293 cells containing 2000 cells in white 1536-well plates for overnight with 1% FBS at 37C under a humidified atmosphere containing 5% CO2 and 95% air.
(2) Add 23 nL compounds in DMSO solution. The final titration was 0.6 nM to 46 uM.
(3) Incubate at 37C for 30 min.
(4) Dispense 0.5uL vasopressin (25 nM in final)
(5) Incubate at 37C for 5 min.
(6) Dispense 0.5uL of 1:2 diluted 5x lysis buffer.
(7) Incubate at 37C for 10 min.
(8) Dispense 1.5uL of mixture of activation buffer and reaction buffer with AlphaScreen beads (streptavidin donor beads and protein-A acceptor beads, 10 ng/well for each).
(9) Incubate at room temperature for 5 hr.
(10) Detect the assay plate in an EnVision plate reader (PerkinElmer) using the AlphaScreen detection mode.
Keywords: ERK, MEK, type-1 vasopressin receptors, homogenous, cell-based kinase assay, MLSMR, MLSCN, NIH Roadmap, qHTS and NCGC
For `N#CC(C#N)=c1ccc2c(c1)N1C3=C(CCCC3)CC3CCCCC31N=2` (stereo not given), the Potency was 4.47 µM (active). With `Cc1noc(NS(=O)(=O)c2ccc(NC(=O)COc3ccc(Cl)cc3Cl)cc2)c1C` the Potency was “inactive”. In the case of `O=C(c1cccs1)c1no[n+]([O-])c1C(=O)c1cccs1`, the Potency is reported as “inactive”. For `O=C1c2ccc(O)c(O)c2C(=O)c2c(O)ccc(O)c21`, the Potency was 4.47 µM (active). For `COc1ccc(N=C2C(=Nc3ccc(OC)cc3)N(c3ccc(OC)cc3)C(=S)N2C)cc1`, the Potency was 4.47 µM (active). In the case of `COc1ccc(CC(=O)Nc2cccc(-c3nnc(-c4ccc(C)cc4)o3)c2)cc1OC`, the Potency is reported as “inactive”. With `CNc1cccc2c1C(=O)c1ccccc1C2=O` the Potency was 5.01 µM (active). For `CCN(C1CCCCC1)S(=O)(=O)c1ccc(S(=O)(=O)NCc2ccncc2)cc1`, the Potency was “inactive”. With `CS(=O)(=O)CCNCc1nc(-c2ccc3ncnc(Nc4ccc(OCc5cccc(F)c5)c(Cl)c4)c3c2)cs1` the Potency was “inactive”. In the case of `Cn1nc(-c2ccc(Cl)cc2)nc2c(=O)n(C)c(=O)nc1-2`, the Potency is reported as “inactive”. With `CCCCOc1cc(CC2CNC(=O)N2)ccc1OC` (stereo not given) the Potency was “inactive”. For `Cc1ccc(Nc2ncnc3sc(C)c(C)c23)cc1`, the Potency was “inactive”. In the case of `Cc1sc2ncnc(Nc3ccccc3)c2c1C`, the Potency is reported as “inactive”. In the case of `CCCN1C(=O)/C(=C2/C=Cc3ccccc3N2CC)SC1=S`, the Potency is reported as 3.55 µM (active). For `CCOc1ccc(/C(O)=C2/C(=O)C(=O)N(c3ncccn3)C2c2ccccc2)cc1` (stereo not given), the Potency was “inactive”. In the case of `O=C(Nc1nccs1)c1cc2sccc2n1Cc1ccc(F)cc1`, the Potency is reported as “inactive”. For `N#CC(C#N)=C1C=CC=CN1/C(=C\c1ccco1)C(=O)c1ccc(Cl)cc1`, the Potency was “inactive”. For `COc1ccc(CC(=O)Nc2cccc(-c3nnc(-c4cccc(C)c4)o3)c2)cc1OC`, the Potency was “inactive”. In the case of `O=c1cc(-c2ccc(O)cc2)oc2cccc(O)c12`, the Potency is reported as “inactive”. With `Cc1cc(-c2ccccc2)n(-c2cc(N/N=C/c3ccccc3O)ncn2)n1` the Potency was “inactive”. In the case of `Cc1nc2ccccc2c2oc(C(=O)N3CCc4ccccc4C3)cc12`, the Potency is reported as “inactive”. For `CCCNc1ncnc2sc(C)c(C)c12`, the Potency was “inactive”. With `O=C1c2ccccc2C(=O)c2c1cccc2N1CCCC1` the Potency was 10 µM (active). In the case of `COc1ccc(C2=Nn3c(nnc3-c3ccccc3OC)SC2)cc1OC`, the Potency is reported as “inactive”. In the case of `COc1cc(C2CC(=O)c3c([nH]c(C(=O)OCCOC(C)C)c3C)C2)cc(OC)c1OC` (stereo not given), the Potency is reported as “inactive”. With `COc1cc2ncnc(Nc3cccc(Cl)c3)c2cc1OC` the Potency was “inactive”. With `Cc1cccc(CNc2ncnc3ccc(-c4cccc(NS(C)(=O)=O)c4)cc23)c1` the Potency was “inactive”. With `COC(=O)c1cc(-c2ccc(OC)c(OC)c2)on1` the Potency was “inactive”. With `Nc1nc2c3ccccc3nc(C3CC3)n2n1` the Potency was “inactive”. For `COc1ccc(-c2n(CC(=O)OC3CC(C)CCC3C(C)C)c3ccccc3[n+]2C)cc1` (stereo not given), the Potency was “inactive”. With `CN(C)c1ccc(Nc2c3c4c(cccc4n(C)c2=O)C(=O)c2ccccc2-3)cc1` the Potency was 3.16 µM (active). In the case of `CC1(C)OC(c2ccccc2)=C/C(=C/C=C2C(=O)c3ccccc3C2=O)O1`, the Potency is reported as 2.24 µM (active). With `Cc1ccc(Nc2ncnc3sc(C)c(C)c23)cc1C` the Potency was “inactive”. With `Fc1ccc(Nc2ncnc3sc4c(c23)CCC4)cc1F` the Potency was “inactive”. In the case of `Fc1ccc(Nc2ncnc3sc4c(c23)CCC4)cc1`, the Potency is reported as “inactive”. For `CC(=O)N1CCC(=NNc2nc3ccccc3s2)CC1`, the Potency was “inactive”. With `CC(C)Cn1c(N)c(C(=O)CSc2ccc3c(c2)OCCO3)c(=O)n(C)c1=O` the Potency was “inactive”. For `CS(=O)(=O)Nc1cccc(-c2ccc3ncnc(Nc4ccc(F)cc4)c3c2)c1`, the Potency was “inactive”. With `CC(/C=C/c1ccccc1)=N\Nc1ccccc1[N+](=O)[O-]` the Potency was 3.16 µM (active). With `COC(=O)Cc1c(C)c2ccc(OC(=O)c3ccco3)cc2oc1=O` the Potency was “inactive”.
